Test results as given in PubChem BioAssay AID624330 (Southern Research Specialized Biocontainment Screening …, 2012).
Screen size: about 340,000 compounds; about 2,100 (0.62%) were called active.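 The calls were made as follows: active = first-screen hits whose inhibition reached a set limit at any dose in the follow-up dose series; inconclusive = inhibition above the set first-screen limit but never retested; inactive = the rest.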 The list is a sample of the results. Results with a measured potency or affinity are listed apart.

The compounds below were run against Rac GTPase-activating protein 1 (Homo sapiens) (UniProt Q9H0H5) (assay: MgcRacGAP GTPase-activating activity inhibitors, confirmation, biochemical, ADP Hunter fluorescence, primary and confirmatory (AID 624330;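 also: fluorescence reports GDP produced by GAP-driven GTP hydrolysis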)). Conditions: MgcRacGAP-stimulated Rac1 GTP hydrolysis, at 30 µM, active compounds read high, GST-tagged Rac1 F28L mutant substrate.
Sequence of Rac GTPase-activating protein 1 (Homo sapiens) (Q9H0H5 whole entry, looked up): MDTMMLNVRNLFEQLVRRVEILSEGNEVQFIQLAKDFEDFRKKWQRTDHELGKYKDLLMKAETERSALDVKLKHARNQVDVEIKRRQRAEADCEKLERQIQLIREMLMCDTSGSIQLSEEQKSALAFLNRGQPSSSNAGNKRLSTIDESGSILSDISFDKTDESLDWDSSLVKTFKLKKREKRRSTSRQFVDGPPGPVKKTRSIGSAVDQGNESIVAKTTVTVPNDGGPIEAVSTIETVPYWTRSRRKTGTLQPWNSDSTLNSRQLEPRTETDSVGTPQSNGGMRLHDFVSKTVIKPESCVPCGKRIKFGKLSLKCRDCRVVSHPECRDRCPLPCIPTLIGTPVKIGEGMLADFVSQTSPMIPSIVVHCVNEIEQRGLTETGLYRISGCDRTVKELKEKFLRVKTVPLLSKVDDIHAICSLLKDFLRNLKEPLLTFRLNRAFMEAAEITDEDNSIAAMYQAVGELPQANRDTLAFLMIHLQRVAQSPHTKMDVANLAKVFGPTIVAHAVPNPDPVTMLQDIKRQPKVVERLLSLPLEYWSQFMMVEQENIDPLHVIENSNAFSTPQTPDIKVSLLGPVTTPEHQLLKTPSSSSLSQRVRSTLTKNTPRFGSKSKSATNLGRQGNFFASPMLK

inhibition, inactive:
CCSc1nnc(NC(=O)[C@H](C)NC(=O)c2ccccc2Cl)s1 9.72%, CCC(=O)Nc1ccc(NC(=S)Nc2ccccc2)cc1 8.45%, CCC(=O)Nc1ccc(C(=O)c2ccccc2)cc1 10.1%, CC(C)C1N=C2c3ccccc3N=C(SCC(=O)NCCc3ccc(S(N)(=O)=O)cc3)N2C1=O (configuration not stated) 1.59%, CC(C)C1N=C2c3ccccc3N=C(SCC#N)N2C1=O (configuration not stated) 10.5%, COc1ccc(Cl)cc1NC(=O)C1Cc2cc(S(=O)(=O)N3CCCC3)ccc2N1C(C)=O (configuration not stated) 2.38%, COc1ccc(CCNC(=O)COC(=O)CCC(=O)c2cccs2)cc1OC 3.28%, COc1cccc(S(=O)(=O)NCc2ccc(C(=O)NCc3ccco3)cc2)c1 13.6%, Cc1ccc(Cl)cc1NC(=S)N1CCC(c2ccccc2)C1 (configuration not stated) 7.04%, COc1ccc(OC)c(CN2CCN(Cc3cc(OC)c(OC)c(OC)c3)CC2)c1 -7.74%, COc1ccc(CN2CCN(c3ccc(F)cc3)CC2)c(OC)c1OC 8.37%, COc1ccc(CN2CCC(N3CC(C)OC(C)C3)CC2)c(OC)c1 (configuration not stated) 29.1%, COc1ccc(CN2CCC(n3nccc3NC(=O)C3CC3)CC2)c(OC)c1OC 8.32%, COc1ccc(OC)c(CN2CCN(c3ccccc3OC)CC2)c1 19.8%, COc1ccc(OC)c(CN2CCSCC2)c1 36.4%, COc1ccccc1N1CCN(Cc2ccc(OC)c(OC)c2OC)CC1 28.2%, COc1ccc2oc(=O)cc(CN3CCN(Cc4ccc(OC)c(OC)c4OC)CC3)c2c1 11.2%, O=C(c1ccccc1F)N1CCN(c2ccc([N+](=O)[O-])c(NCC3CCCO3)c2)CC1 (configuration not stated) 11.1%, COc1ccc(CCNC(=O)C2CCCN2C(=O)Nc2ccc(F)cc2)cc1OC (configuration not stated) 7.58%, O=C(CSc1nnc(NC(=O)C2CC(=O)N(c3ccccc3)C2)s1)NCC1CCCO1 (configuration not stated) 8.28%, CN(Cc1ccccc1)c1ncc(C=O)s1 11.2%, CCCCC(=O)Nc1ccccc1CC 7.96%, C=CCN1C(=O)CS/C1=N\N=C\c1cccc([N+](=O)[O-])c1 5.94%, CCCCNS(=O)(=O)c1ccc2nc(SCC(=O)Nc3ccccc3Cl)[nH]c2c1 9.77%, CCOc1ccc(NC(=S)N2CCN(C/C=C/c3ccccc3)CC2)cc1 6.87%, Cn1c(=O)n(C)c2cc(NC(=O)CSc3ccccc3)ccc21 6.1%, CSc1ccc(CN2CCC(Cc3ccccc3)CC2)cc1 15%, COc1ccc(CN2CCN(C(=O)c3ccccc3F)CC2)c(OC)c1OC -1.41%, CSc1ccc(CN2CCC(N3CCC(C(=O)NC4CC4)CC3)CC2)cc1 -3.51%, Clc1ccc(OCCCCCN2CCOCC2)cc1 -5.93%, CCOC(=O)Cc1csc(NC(=O)c2c(C)noc2C)n1 7.91%, CCC1=C2CC[C@H]3C(=O)N(C)C(=O)[C@H]3[C@H]2[C@@]2(Cc3ccccc3)C(=NCCOC)OC(=O)N2C1=O 10.6%, C/C(=N\NC(=O)c1nnn(-c2nonc2N)c1CN1CCCCCC1)c1ccc(Br)cc1 -3.03%, CC(Oc1ccc(F)cc1)C(=O)N(Cc1ccccc1)c1c(N)n(Cc2ccccc2)c(=O)[nH]c1=O (configuration not stated) 3.15%, CCOC(=O)Nc1ccc(Oc2ccccc2)cc1 1.24%, CCOC(=O)Nc1ccc(C(N)=O)cc1 10%, Cc1ccccc1NC(=O)COc1coc(CN2CCN(Cc3ccccc3)CC2)cc1=O 3.8%, N#Cc1ccc(-c2ccccc2)nc1Sc1ccc(F)cc1 3.11%, Cc1c(/C=N\NC(=O)C2(C)CC2(Cl)Cl)cnn1C (configuration not stated) 2.13%, CC(=O)Oc1ccc(/C=C2/C(=O)N(c3ccccc3)N=C2C)cc1 25%, CCOc1cc(/C=C2/C(=O)N(c3ccccc3)N=C2C)ccc1OC(=O)c1cccs1 15.2%, COc1ccc(C(=O)c2coc3ccc(O)c(CN4CCCC4)c23)cc1 8.22%, CN1C2CCC1/C(=C\c1ccccc1)C(=O)/C2=C\c1ccccc1 12.8%, CN1C2CCC1/C(=C\c1ccccc1F)C(=O)/C2=C/c1ccccc1F 7.33%, Cc1ccc(S(=O)(=O)N2CCCCC2)cc1NC(=O)c1c(-c2ccccc2)noc1C 0.74%, O=C(COC(=O)C1CCCCC1)Nc1ccc(S(=O)(=O)N2CCOCC2)cc1 -2.69%, CCCC(c1nnnn1CCOC)N(Cc1cc2cc(C)c(C)cc2[nH]c1=O)CC1CCCO1 (configuration not stated) 1.47%, COc1ccc(CN2CCSCC2)c(OC)c1C 28.9%, COc1ccc(CN2CCCCCC2)c(C)c1C 11.4%, COc1cc(OC)c(CN2CCCCCCC2)cc1Br 14.3%, COc1cc(Br)c(CN2CCCN(C)CC2)cc1OC 5.08%, CC(=O)N1CCSc2ccc(S(=O)(=O)Nc3ccc(C)cc3)cc21 8.81%, CC(C(=O)Nc1ccccc1-c1ccccc1)N1CCCCC1 (configuration not stated) 0.68%, CN1CCN(C(=O)CCC(=O)c2ccc(F)cc2)CC1 7.21%, COc1ccc(NC(=O)c2ccc3c(c2)C(=O)N(Cc2cccnc2)C3=O)cc1 9.43%, COc1ccc(CN2C(=O)c3ccccc3C2=O)cc1 -0.09%, CC1S/C(=N/N=C/c2cccs2)NC1=O (configuration not stated) -9.62%, Nc1cc([N+](=O)[O-])ccc1Nc1ccccc1 15.2%, Nc1ccc(Nc2ccc([N+](=O)[O-])cc2[N+](=O)[O-])cc1 25.4%, O=[N+]([O-])c1ccccc1Nc1ccccc1 5.61%, O=[N+]([O-])c1ccccc1Nc1ccccc1[N+](=O)[O-] -9.22%, CCCCOc1ccccc1N1CCN(CCCN2C(=O)C3CCCN3C2=O)CC1 (configuration not stated) 9.54%
